Assay outcomes (PubChem)
An excerpt weighted towards active compounds, which were near 1.2% of everything screened.
MEP2 TOR yeast: modulators of MEP2-GFP levels in yeast, primary screen, S. cerevisiae, multiplex flow cytometry, MLPCN library; S. cerevisiae MEP2-GFP strain, 3 h; 100% = DMSO control level; GFP response vs DMSO, % at 10 µM; hit rate 0.51% among 330,000; AID 2016, 2009;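 active means GFP response versus DMSO above a set limit, roughly screen mean plus 3 SD, cut at about 180% in these data; inconclusive means fewer than 70 cells counted for a yeast strain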;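 further: median GFP fluorescence of the barcode-gated MEP2-GFP cells per well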
CIT2 TOR yeast: modulators of CIT2-GFP expression in yeast, primary screen, S. cerevisiae, GFP fusion, multiplex flow cytometry, MLPCN library; S. cerevisiae CIT2-GFP strain, 3 h; 100 means same as DMSO wells; GFP response vs DMSO, % at 10 µM; hit rate 0.065% among 320,000; AID 2029, 2009;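 active means GFP response relative to DMSO above a set limit, near the screen mean plus 3 SD, cut at about 150% in these data; inconclusive means Fewer than 70 cells measured for a yeast strain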;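 further: ratio of well median GFP fluorescence to mean of DMSO wells on the plate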
AGP1-GFP MLPCN: modulators of AGP1-GFP expression in yeast TOR pathway, primary screen, cell-based, multiplex flow cytometry, S. cerevisiae, MLPCN library; 3 h; GFP as percent of DMSO wells; GFP response vs DMSO, % at 10 µM; hit rate 0.02% among 320,000;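 active means GFP response relative to DMSO above a set limit, near screen average plus 3 SD, cut at about 150% in these data; inconclusive means fewer than 70 cells counted for the yeast strain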;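 further: median GFP channel fluorescence of the gated AGP1 strain per well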
LAP4 TOR yeast: modulators of LAP4-GFP expression in yeast, primary screen, S. cerevisiae, multiplex flow cytometry, MLPCN library; 3 h; median GFP as percent of DMSO wells; GFP response vs DMSO, % at 10 µM; hit rate 0.34% among 320,000; AID 2023, 2009;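 active means GFP response vs DMSO above a set limit, about the screen mean plus 3 SD, cut at about 150% in these data; inconclusive means under 70 cell events counted for the yeast strain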
DSG3 Ab inh: inhibitors of pemphigus antibody binding to DSG3, primary screen, biochemical, bead-based, flow cytometry, scFv-GFP. AID 588358, 2011. hit rate 0.48% among 310,000. binding (percent of control), % at 10 µM. DSG3-coupled beads, scFv-anti-DSG3-GFP binding; stronger effect = lower value. Desmoglein-3 (Homo sapiens), P32926;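 active means binding more than 3 SD below its plate's average and above zero; inconclusive means below that plate limit but binding exactly zero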
Target sequence (P32926 whole entry, looked up): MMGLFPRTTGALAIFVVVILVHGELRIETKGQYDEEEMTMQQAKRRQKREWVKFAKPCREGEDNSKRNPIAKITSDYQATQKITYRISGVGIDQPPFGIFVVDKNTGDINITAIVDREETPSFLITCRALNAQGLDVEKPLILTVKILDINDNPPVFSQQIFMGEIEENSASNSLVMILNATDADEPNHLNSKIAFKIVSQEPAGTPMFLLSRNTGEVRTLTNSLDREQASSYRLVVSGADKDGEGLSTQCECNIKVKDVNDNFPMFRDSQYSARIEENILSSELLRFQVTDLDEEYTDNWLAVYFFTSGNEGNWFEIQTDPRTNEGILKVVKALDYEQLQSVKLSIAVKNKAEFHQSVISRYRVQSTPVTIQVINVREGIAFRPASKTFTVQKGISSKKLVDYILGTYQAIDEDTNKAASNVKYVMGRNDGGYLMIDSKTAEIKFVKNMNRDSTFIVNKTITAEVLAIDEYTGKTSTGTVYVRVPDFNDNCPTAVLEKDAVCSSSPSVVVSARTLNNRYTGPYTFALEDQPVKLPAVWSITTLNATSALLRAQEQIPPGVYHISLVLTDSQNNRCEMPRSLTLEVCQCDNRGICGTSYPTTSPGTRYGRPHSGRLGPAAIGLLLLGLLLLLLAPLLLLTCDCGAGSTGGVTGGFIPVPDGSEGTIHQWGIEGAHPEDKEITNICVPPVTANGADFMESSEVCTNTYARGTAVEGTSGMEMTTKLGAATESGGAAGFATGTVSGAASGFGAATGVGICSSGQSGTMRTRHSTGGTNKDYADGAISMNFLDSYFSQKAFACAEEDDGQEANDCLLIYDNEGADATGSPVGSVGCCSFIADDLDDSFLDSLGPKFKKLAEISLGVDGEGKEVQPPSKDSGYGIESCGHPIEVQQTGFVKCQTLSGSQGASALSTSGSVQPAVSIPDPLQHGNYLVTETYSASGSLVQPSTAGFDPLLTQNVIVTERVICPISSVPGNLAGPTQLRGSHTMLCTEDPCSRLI
RPL19A-GFP yeast: RPL19A-GFP expression modulators in yeast, primary screen, cell-based, S. cerevisiae, multiplex flow cytometry, MLPCN; S. cerevisiae RPL19A-GFP strain, 3 h; stronger effect = lower value; percent response vs DMSO, % at 10 µM; hit rate 0.3% among 330,000; AID 2025, 2009;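 active means percent response vs DMSO below 50%; inconclusive means fewer than 70 events counted for the yeast strain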;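 further: median channel GFP fluorescence of the barcoded RPL19A-GFP strain; ratio of sample median GFP to plate DMSO average so 100% = DMSO; lower means less RPL19A-GFP as with rapamycin TOR inhibition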
* hit, by the source's call; ? = inconclusive; / = no result given; [ ] = another dose, or the depositor's remark.

SMILES | MEP2 TOR yeast | CIT2 TOR yeast | AGP1-GFP MLPCN | LAP4 TOR yeast | DSG3 Ab inh | RPL19A-GFP yeast
O=C(NC(=S)Nc1ccc2nc[nH]c2c1)c1ccccc1 | 114 | 168*[may fluoresce green] | 120 | 108 | 99 | 95
O=C(CCCN1C(=O)c2cccc3cccc(c23)C1=O)N1CCN(c2ccccc2O)CC1 | 111 | 101 | 99 | 102 | 100 | 98
Cc1ccc(C(=O)O)cc1S(=O)(=O)N1CCSCC1 | 306*[may fluoresce violet] | ? | ? | 105 | 106 | 43*[may fluoresce violet]
COc1cc(OC)c(C(=O)Nc2cc(S(=O)(=O)N3CCOCC3)ccc2N2CCOCC2)cc1OC | / | / | / | / | 101 | /
O=C(NCc1nnnn1-c1ccc(F)cc1)C(=O)c1c[nH]c2ccccc12 | / | / | / | / | 102 | /
COc1cc(SC)ccc1C(=O)NCCCn1ccnc1 | 575*[may fluoresce violet] | ? | ? | 138 | 118 | 39*[may fluoresce violet]
O=C(CCC(=O)N1CCN(S(=O)(=O)c2ccc([N+](=O)[O-])cc2)CC1)N1CCOCC1 | 97 | 96 | 99 | 93 | 102 | 98
CC1CC1C(=O)OCc1cc(=O)n2cc(Br)ccc2n1 (configuration not stated) | 84 | 88 | 80 | 99 | 113 | 89
CCOC(=O)c1cc(S(=O)(=O)N2CCN(C(=O)OCC)CC2)cn1C | 200* | 95 | 27 | 86 | 110 | 95
COC(=O)C(C)N1C(=O)S/C(=C/c2cc(C)n(C(C)C)c2C)C1=O (configuration not stated) | 91 | 100 | 96 | 90 | / | 91
CCc1c(C)nc2ncnn2c1N1CCCC(C(=O)Nc2cc(F)ccc2C)C1 (configuration not stated) | 111 | 105 | 106 | 111 | / | 109
CCOc1cc(N2CCOCC2)c(OCC)cc1NC(=O)c1ccccc1N1CCCC1=O | / | / | / | / | 99 | /
Cc1ccc(C(=O)N/N=C/c2ccc([N+](=O)[O-])s2)cc1 | 102 | 90 | 92 | 106 | 110 | 101
O=Cc1c(NC2CCCCC2)c2ccccc2[nH]c1=O | 103 | 102 | 91 | 86 | 74* | 103
O=C(CCN1C(=O)C2CC=C(Cl)CC2C1=O)NCc1ccccc1 (configuration not stated) | 206*[may fluoresce violet] | ? | ? | ? | 102 | ?
Cc1ccc(NC(=O)COC(=O)Cc2c[nH]c3ccccc23)cc1F | / | / | / | / | 103 | /
Cc1ccc(C(=O)CCS(=O)(=O)c2ccc(F)cc2)cc1 | 96 | 121 | 107 | 102 | 109 | 97
CC(=O)N(C)c1ccc(C=C2C=Cc3ccccc32)cc1 | / | / | / | / | 101 | /
Cc1ccc(-c2ccc(/C=N/NC(N)=S)o2)cc1 | 93 | 85 | 82 | 158* | 105 | 82
CC(Cc1ccccc1)NC(=O)C1CCCNC1=O (configuration not stated) | 102 | 102 | 98 | 107 | 96 | 100
O=C(CCS(=O)(=O)Cc1ccccc1F)NCCc1ccc(Cl)cc1 | 518* | 150* | 162* | / | 92 | 57
CC(Oc1ccccc1)C(=O)NC1=NCCS1 (configuration not stated) | 98 | 92 | 102 | 99 | 101 | 101
Cc1ccc2c(cnn2C(=O)CCCC(=O)NCc2ccc(F)cc2)c1 | 101 | 101 | 107 | 110 | 104 | 111
O=C(COC(=O)c1ccco1)Nc1ccc2c(c1)OCO2 | 99 | 97 | 92 | 93 | 101 | 94
Cn1c(SCc2cccc(Br)c2)nnc1-c1ccccn1 | 102 | 91 | 99 | 118 | 110 | 102
SMILES | MEP2 TOR yeast | CIT2 TOR yeast | AGP1-GFP MLPCN | LAP4 TOR yeast | DSG3 Ab inh | RPL19A-GFP yeast
CCN1/C(=C/c2ccc3cc(C)ccc3[n+]2C)Sc2ccc3sccc3c21 | / | / | / | / | 3.0* | /
O=C(CSc1cn[nH]n1)Nc1ccccc1F | 110 | 106 | 124 | 108 | 98 | 115
Cc1ccccc1NC(=O)Cn1nc(-c2ccccc2)nc1-c1ccccc1 | 109 | 103 | 103 | 102 | -17* | 101
COc1ccc(C(=O)Cc2ccccc2)cc1OC | 101 | 95 | 92 | 92 | 108 | 102
COc1cc(/C=C/C(=O)c2ccc([N+](=O)[O-])o2)ccc1O | 161 | ? | 32 | 232*[may fluoresce violet] | 97 | 70
O=C(O)COc1ccccc1/C=N/NC(=O)CSc1nc2ccccc2c(=O)n1-c1ccccc1 | 97 | 101 | 96 | 94 | 100 | 97
Cc1ccc([C@H]2C[C@H](O)[C@@H](n3cc(COC(=O)c4ccccc4)nn3)CN2Cc2cccs2)cc1 | / | / | / | / | 101 | /
Cc1ccc(C(=O)N(CCc2ccccc2)Cc2ccccc2)cc1S(=O)(=O)N1CCCCC1 | 105 | 101 | 103 | 101 | 98 | 100
Cn1cnnc1SCc1cccc(Br)c1 | 97 | 97 | 104 | 98 | 41* | 99
COc1ccc(C2(c3ccc(OC)cc3)NC(=O)N(CC(=O)NC3CCS(=O)(=O)C3)C2=O)cc1 (configuration not stated) | 104 | 111 | 98 | 100 | 98 | 99
CCOc1ccccc1-c1noc(CCC(=O)Nc2cccnc2)n1 | 223* | 89 | 68 | 88 | 96 | 68
Cn1nc(C(F)(F)F)c(C(=O)Nc2ccc(Cl)cc2)c1Cl | 353*[may fluoresce violet] | ? | 18 | 72 | 102 | 23*[may fluoresce violet]
Cc1cccc(OCC(=O)NCCNC(=O)c2ccccn2)c1 | ? | ? | ? | ? | 91 | 31*[may fluoresce violet]
CC(=O)NC(CC(C)C)C(=O)O (configuration not stated) | / | / | / | / | 102 | /
O=C(O)c1ccc2c3c(cccc13)C(=O)N(c1ccccc1)C2=O | 97 | 104 | 106 | 104 | 16* | 97
Cc1nc(C/C(=N\N)c2ccc(O)cc2O)cs1 | 97 | 94 | 96 | 102 | 107 | 96
COCCN(C(=O)CCC(=O)Nc1cccnc1)C(C(=O)NC1CCCCC1)c1ccccc1 (configuration not stated) | 111 | 108 | 83 | 98 | 82* | 98
CC(=O)N(C)c1ccc(NC(=O)COc2ccc(Br)cc2C)cc1 | 114 | 113 | 117 | 121 | 98 | 114
COc1ccc(N2CCN(S(=O)(=O)CCNC(=O)c3cc(=O)c4ccccc4o3)CC2)cc1 | 112 | 103 | 106 | 111 | -12* | 102
